PubChem BioAssay
The source made the active and inactive calls.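 How the source made its calls: active means visual image review flags a hit and inhibition of aggregation exceeds 20%; inconclusive means visual hit but inhibition at or below 20%; inactive means no hit on visual image review.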

Assay: reduction of polyQ htt aggregates in cells – imaging, exon1htt(103Q)mCFP cells, high-content imaging, primary screen (AID 483);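 further: compound exposure lasted 3 days before fixation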;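 on nuclei count: percent of the per-plate median nuclei count of sample wells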
Details: exon1htt(103Q)mCFP cell line, aggregate imaging, at 2 µM; inhibition of aggregation: stronger effect = higher value; nuclei count: measured here: cell count, toxicity

SMILES | inhibition of aggregation | nuclei count [%]
Cc1ccc(-c2nnc3c4ccccc4c(C)nn23)cc1S(=O)(=O)N1CCN(C)CC1 | 3.8% (inactive) | 96.2
CCN(CC)CCCNC1CCS(=O)(=O)C1 (stereo not drawn) | 10.5% (inactive) | 126
CN(C)CCCN1C(=O)c2oc3ccc(Cl)cc3c(=O)c2C1c1cccnc1 (stereo not drawn) | -16.3% (inactive) | 112
COc1ccc(CCn2c(-c3ccco3)nc3ccccc3c2=O)cc1OC | 2.8% (inactive) | 107
O=C(CSc1nnc(-c2ccccc2)o1)N1CCc2ccccc2C1 | 2.7% (inactive) | 101
Cc1ccccc1NS(=O)(=O)c1cc(C(=O)N2CCCC2)ccc1C | 16.1% (inactive) | 86.1
Nc1c(C(=O)NCc2ccco2)nnn1Cc1ccccc1 | 5.9% (inactive) | 94.8
O=C(NCC(c1cccnc1)N1CCN(c2ccc(F)cc2)CC1)OCc1ccccc1 (stereo not drawn) | -3.7% (inactive) | 128
CCc1nnc(NC(=O)c2ccc(S(=O)(=O)NCC(C)C)cc2)s1 | -18.5% (inactive) | 100
O=C(CCNS(=O)(=O)c1ccc(Br)s1)N1CCCCC1 | -2% (inactive) | 99.9
CCCn1c(SCC(=O)NC(C)(C)C)nnc1C(C)C | 6.5% (inactive) | 102
CC(CN1CCCCC1)OC(=O)c1ccc2c(c1)OCO2 (stereo not drawn) | 27.4% (inactive) | 70.8
CC(C)(C)NC(=O)Cn1nnnc1-c1nonc1N | -5.9% (inactive) | 120
CC1(C)CC(=O)C(C=NCc2ccc3c(c2)OCO3)=C(O)C1 | 2.3% (inactive) | 104
CN1CCN(c2nc(-c3ccncc3)nc3ccccc23)CC1 | -19.7% (inactive) | 51.3
COc1ccc(S(=O)(=O)NCc2ccc(C(=O)O)cc2)cc1 | -11.9% (inactive) | 55.2
COc1ccc(CC(=O)Nc2ccc(OC)c(NC(=O)c3ccco3)c2)cc1 | 4% (inactive) | 99.6
COc1ccc(NC(=O)C23CCC(C)(C(=O)C2)C3(C)C)cc1 (stereo not drawn) | -15.6% (inactive) | 103
Cc1ccc(-c2nc3cc(N)ccc3o2)cc1 | 11.7% (inactive) | 101
COc1cccc(C(=O)Nc2ccc(NC(C)=O)cn2)c1 | -0.2% (inactive) | 96.3

SMILES | inhibition of aggregation | nuclei count [%]
Cc1cnc(C(=O)Nc2ccc(N3CCN(C(=O)OC(C)(C)C)CC3)cc2)cn1 | -7.1% (inactive) | 4.4
O=C(CSc1nnnn1C1CCCC1)NCc1ccc2c(c1)OCO2 | 3% (inactive) | 87.9
CCC(C)(C(=O)NC1CCCC1)N(Cc1cccs1)C(=O)Cc1cccs1 (stereo not drawn) | 21% (inactive) | 127
CCOc1ccc2c(c1)n(CO)c(=S)n2CO | 4.4% (inactive) | 68.8
CCn1c(CSc2nnc(-c3cccnc3)n2-c2ccccc2C)nc2cc(C(=O)O)ccc21 | 5.1% (inactive) | 101
CCOC(=O)NC(=O)CSc1nnnn1-c1ccc(Cl)cc1 | 2.2% (inactive) | 83.5
Nn1cc(-c2ccccc2)nc1SCC(=O)N1CCN(S(=O)(=O)c2ccccc2)CC1 | 13.8% (inactive) | 102
COC(=O)C1=C(N)Oc2cc(C)n(Cc3ccncc3)c(=O)c2C1c1cccnc1 (stereo not drawn) | 0% (inactive) | 87.4
COC(=O)C1CCN(C(=O)CN2C(=O)NC(CCc3ccccc3)C2=O)CC1 (stereo not drawn) | -7.5% (inactive) | 95.7
O=C(CSc1nnc(C2COc3ccccc3O2)o1)N1CCCc2ccccc21 (stereo not drawn) | 0.8% (inactive) | 87.9
CN(C)S(=O)(=O)N1CCN(C(=O)N(c2ccccc2)c2ccccc2)CC1 | 0% (inactive) | 108
COCC(C)NC(=O)CCS(=O)(=O)c1nc(-c2ccc(OC)cc2)cc(C(F)(F)F)n1 (stereo not drawn) | 2.6% (inactive) | 96.3
O=C(NCc1cccnc1)c1ccc(Cl)c(Cl)c1 | 25.4% (inactive) | 102
CCN(CC)CCOC(=O)c1cccc(OC)c1 | -8.4% (inactive) | 114
CN1CCN(c2ncnc3c2cnn3-c2ccc(Cl)cc2)CC1 | -0.6% (inactive) | 116
NC(=O)C1CCN(C(=O)c2cc3n(n2)C(C(F)(F)F)CC(c2ccco2)N3)CC1 (stereo not drawn) | 2.5% (inactive) | 93.4
CC(C)(C)c1ccc2c(c1)OCC(C(=O)O)O2 (stereo not drawn) | -7.2% (inactive) | 110
Cc1cc(C)c2c(n1)nn1c(NCCCN3CCOCC3)cc(C)nc21 | 11.5% (inactive) | 119
Cc1n[nH]c(C)c1N1C(=O)c2cccc3cc(Br)cc(c23)C1=O | -9.9% (inactive) | 103
